Only some compounds are listed: those with a hit (about 6.7% of all), similar ones and a draw of the others.
KB-3-1 tox: KB-3-1 parental cell cytotoxicity; KB-3-1 viability, CellTiter-Glo ATP luminescence, 72 h; Potency, µM (titrated, usually from 46.1 µM), hits mostly cytotoxic; 1.4% of 400,000 active; further: on the % scale 0 is the no-effect control and ±100 the full control effect; nearly all actives have a fitted effect of over 60% in size
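Screening of KB-3-1 cells (DMEM, 10% FBS, phenol-red free) ran from lowest to highest compound concentration; after 72 h at 37 °C viability was read luminescently and curves fitted.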
PINK1 modulator: modulators of PINK1 expression; PINK1 immunofluorescence, high-content cytometry, 24 h; Potency, µM (doses to about 76.6 µM), for inactives: at the highest dose activation (PINK1 increase), actives largely listed as activators; 0.2% of 410,000 active; AID 624263; active means well fitted activation curve with a large enough effect; inconclusive means small, poorly fitted or top-dose-only effect; cell line not stated here; further: % of control where 0% means no effect; nearly all actives have a fitted effect of over 65% in size
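Measures PINK1 amount and localization on or inside mitochondria by immunofluorescence. Stable cells get compounds at 5 concentrations for 24 hours before fixation and staining; CCCP controls included.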
MCF10A rerep: induces DNA re-replication in MCF 10a normal breast cells; MCF 10A DNA re-replication, Hoechst nuclear intensity, 48 h; Potency, µM (series often up to 46.1 µM), for inactives: at the highest dose activity, positive = re-replication, usual class: activators; 2.9% of 350,000 active; AID 624296; further: % of control where 0% means no effect; nearly all actives have a fitted effect of over 50% in size
KB-V1 cytotox: KB-V1 MDR subline cytotoxicity; Potency, µM (top dose mostly 46.1 µM), hits mostly cytotoxic; 3.4% of 400,000 active; KB-V1 MDR cells viability, CellTiter-Glo, 72 h; AID 1347076; further: on the % scale 0 is the no-effect control and ±100 the full control effect; nearly all actives have a fitted effect of over 60% in size
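KB-V1 cells (P-gp-expressing MDR subline of KB-3-1) in phenol-red-free DMEM with 10% FBS were exposed to library compounds over a concentration series for 72 h at 37 degrees C. Viability read by CellTiter-Glo luminescence; concentration-effect curves fitted after normalization.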
SW480 rerep: induces DNA re-replication in SW480 colon adenocarcinoma cells; Potency, µM (highest dose often 46.1 µM), for inactives: top-dose re-replication activation, usual class: activators; SW480 DNA re-replication, Hoechst DNA content imaging, 48 h; 1.8% of 340,000 active; further: % of control where 0% means no effect; nearly all actives have a fitted effect of over 55% in size
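Image-based DNA-content assay: after two days of treatment, nuclei were labelled with the DNA dye Hoechst and imaged, and hits were compounds raising the count of nuclei showing high fluorescence intensity.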
Active calls of the source: *; i = inactive; ? = inconclusive; nt = no result shown; [ ] = another dose, or the depositor's remark. Unless noted, the call rests on the fitted dose curve; in most records, active means well fitted curve in the direction sought with a large enough effect; inconclusive means small, poorly fitted or top-dose-only effect, or another doubt; inactive means no such curve, though single readings can be large; an effect the other way counts as inactive or inconclusive. Potency means the concentration at half of the fitted maximal effect.

SMILES	KB-3-1 tox	PINK1 modulator	MCF10A rerep	KB-V1 cytotox	SW480 rerep
N#Cc1c(N)oc(-c2ccc3c(c2)OCO3)c1-c1ccc2c(c1)OCO2	i	3.8%	10.2%	16.4µM*	4.9%
Clc1cccc(-n2ncc3c(NCCC4=CCCCC4)ncnc32)c1	i	2.3%	nt	i	nt
NNc1nnc2c3cc(F)ccc3n(Cc3ccccc3)c2n1	?	31.6µM*	?	i	?
O=C(Nc1cccc(-c2nc3ncccc3o2)c1)c1sc2cc(Cl)ccc2c1Cl	i	10µM*	1.8%	i	-3.4%
O=C(NCc1ccccc1)C1=C[C@H](c2csc3ccccc23)C[C@H](OCCCCO)O1	?	0.0%	?	7.31µM*	?
COc1cc(OC)cc(C(=O)N[C@H](C(=O)Nc2c(C)n(C)n(-c3ccccc3)c2=O)C(C)C)c1	i	0.3%	-3.1%	i	?
CCN(CC)C(=O)C1=C(C)N(CCCN2CCCC2=O)C(=O)C(CC(=O)NCCN2CCOCC2)C1 (stereo not drawn)	i	2.0%	nt	i	nt
O=C(Nc1ccccc1N1CCCCC1)c1cccc(Cl)c1	i	25.4%	20.6µM*	i	0.4%
Cc1ccc(/C=C2\SC(=S)N(CC(=O)Nc3cccnc3)C2=O)cc1	i	6.6%	?	i	-12.8%
O=C(Nc1cnn(Cc2ccc(F)cc2)c1)C(c1ccccc1)c1ccccc1	?	?	0.2%	5.17µM*	-103.8%
CCOC(=O)c1c(-c2ccccc2)oc2ccc(NS(=O)(=O)c3ccc(C)cc3C)cc12	i	0.1%	nt	i	nt
CCN(CC)c1ccc(NC(=O)c2cc(CN3CCCC3)on2)c(C)c1	i	-0.5%	nt	i	nt
CCCCCCCCOC(=O)C[N+](C)(C)C/C=C(/C)Cl	i	1.9%	7.5%	?	-2.1%
CCCOc1ccc(/C=C/c2[nH]c(=O)[nH]c(=O)c2[N+](=O)[O-])cc1OCC	i	?	?	i	?
COc1cc2c(cc1NCc1ccccn1)oc1ccccc12	i	1.0%	23.1µM*	i	3.4%
CCOc1ccccc1C(=O)NCC(=O)N1CCN(Cc2ccc3c(c2)OCO3)CC1	i	2.3%	-1.3%	i	-17.4%
CC1(C)CC(C(CCN(Cc2ccccc2)C(=O)c2ccco2)c2ccc(F)cc2)CCO1 (stereo not drawn)	?	?	8.2µM*	9.2µM*	-76.7%
O=C(C[C@H]1CC[C@@H](NC(=O)C2CC2)[C@@H](CO)O1)NCc1ccccc1Cl	i	nt	nt	i	nt
CC(=NNc1ccc([N+](=O)[O-])cn1)c1ccccc1	i	3.9%	-0.8%	i	-11.4%
COC(=O)c1ccccc1-c1ccc(/C=N/NC(N)=O)o1	14.6µM*	1.5%	-4.2%	5.17µM*	-18.2%
C=CCn1c(SCc2ccc(C(=O)Nc3nccs3)cc2)nnc1-c1ccc(C)c(Cl)c1	?	-0.2%	10.3µM*	5.17µM*	?
O=C(/C=C/Nc1ccc([N+](=O)[O-])cc1Br)c1cccc2ccccc12	23.1µM*	?	2.5%	i	?
O=C(CCC1N=C2c3ccccc3N=C(SCC(=O)Nc3ccc(F)cc3)N2C1=O)NCc1ccco1 (stereo not drawn)	i	1.1%	nt	?	nt
CCOc1ccccc1-n1c(SCC(=O)Nc2ccc(CC)cc2)nc2n[nH]c(C)c2c1=N	18.4µM*	8.6%	8.2µM*	?	-2.0%
COc1cc(OC)nc(NC(=O)CN2CCN(c3ccc(F)cc3)CC2)n1	i	3.4%[38.3 µM]	4.5%	23.1µM*	-11.9%
SMILES	KB-3-1 tox	PINK1 modulator	MCF10A rerep	KB-V1 cytotox	SW480 rerep
CCOC(=O)N1CCN(C(=O)C[C@@H]2C[C@@]3(C(=O)OCC)CCC=C3N(Cc3ccc(Cl)cc3Cl)C2=O)CC1	i	-0.2%	nt	10.3µM*	nt
O=C(O)/C=C1\NC(=O)c2ccccc21	i	-2.2%	-2.0%	i	1.3%
CCCCN(C)C(=O)c1ccc2c(c1)N(Cc1ccc(F)cc1)C(=O)c1ccccc1S2(=O)=O	nt	3.0%	nt	nt	nt
CC(C)(C)c1ccc(C(=O)N2CCN(Cc3ccccc3)CC2)cc1	i	6.3%	5.1%	i	-5.9%
CCOC(=O)C1CCN(Cc2ccccc2C(F)(F)F)CC1	i	8.7%[38.3 µM]	14.0%	i	-0.6%
COc1cc(CNCCc2ccc(S(N)(=O)=O)cc2)ccc1OCc1ccc(Cl)cc1	?	5.4%[38.3 µM]	13µM*	?	?
CC(C)OCCCNc1ncnc2c1[nH]c1ccccc12	7.31µM*	4.0%[38.3 µM]	-4.8%	?	0.0%
CCNC(=S)N=Nc1c(O)[nH]c2ccc(C(C)C)cc12	i	1.8%	18.1%	3.66µM*	-1.8%
Cc1cccc(N(CC(=O)NC(C)c2ccccc2)S(=O)(=O)c2ccccc2)c1C (stereo not drawn)	18.4µM*	3.5%	nt	?	nt
O=C(Cn1ncc2c1-c1ccccc1OC2)N1CCc2ccccc21	i	2.6%	7.3%	i	-11.6%
CC(C)[C@@H]1CC[C@@H](C)C[C@H]1OC(=O)C[n+]1cc(-c2ccc(Cl)cc2)n2c1CCCCC2	?	?	?	i	?
COc1ccccc1-c1ccnc(-n2ncc(C(=O)NCC3(N4CCOCC4)CCCC3)c2C)n1	nt	0.9%	nt	nt	nt
CCOc1cc2ccccc2cc1C(=O)OCC(=O)Nc1ccc(Br)cc1	i	-0.4%	nt	i	nt
Brc1ccc(CNc2ccc3ncccc3c2)cc1	?	0.4%	14.6µM*	?	-4.9%
Cc1cnc(Nc2nc3ccccc3o2)nc1C(=O)Nc1cccc(C(F)(F)F)c1	16.4µM*	?	?	14.6µM*	?
O=C(CCCCCN1C(=O)c2cccc3cccc(c23)C1=O)NC1CCS(=O)(=O)C1 (stereo not drawn)	i	-0.2%	-2.3%	i	18.4µM*
CCOc1cc(CNC(=O)c2cc(-c3ccccc3)n[nH]2)cc(OCC)c1OCC	i	1.4%	nt	i	nt
Fc1ccc(C2=NN(c3ccccc3)C(c3ccco3)C2)cc1 (stereo not drawn)	i	15.4%	?	i	6.51µM*
COc1ccc(N2CCN(C3C(=O)Nc4ccccc4-n4nnnc43)CC2)cc1 (stereo not drawn)	i	nt	nt	?	nt
CCOC(=O)c1c(C)[nH]c(C)c1S(=O)(=O)NCC(=O)Nc1cccc(C#N)c1	i	-0.2%	nt	i	nt
COc1cccc(N=c2oc3ccccc3cc2-c2nc3ccccc3[nH]2)c1	i	6.9%	11.2%	18.4µM*	18.6%
O=C(Nc1ccccn1)c1ccc(CN(c2ccccc2)S(=O)(=O)c2ccccc2)cc1	i	0.6%	?	i	10.7%
CC(C)C(NC(=O)c1ccc(Cl)cc1)C(=O)NC1=NCCS1 (stereo not drawn)	i	0.2%	4.2%	20.6µM*	-6.6%
Oc1c(CN2CCOCC2)cc(CN2CCOCC2)c(O)c1O	i	5.3%	1.2%	i	-1.7%
Cn1c(=O)cc(OCC(=O)NCc2ccc(F)cc2Cl)c2ccccc21	i	1.4%	nt	i	nt
